Test results as given in PubChem BioAssay AID1159580 (chemical genetic matrix, 2015).
Several values for one entry are separate records, joined by “and”; a condition that tells them apart may be missing. Equal values may be shown once. About 2,000 (36%) of roughly 5,500 compounds were called active. Roughly 18% stayed inconclusive and do not appear here. Rule as the data show it: active = normalized growth mostly below about 0.91 (no sharp cut-off); inconclusive = no clear call, values can overlap the other calls; inactive = mostly above about 0.92. The list shows a part of the results.

Experiment: chemical genetic growth profiling, strain panel (AID 1159580);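 also: tested at 20 µM; growth read once vehicle control cultures reached saturation at 30 °C; 1 = growth at the plate median or of vehicle wells; lower values mean less growth of the strain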
Conditions: S. cerevisiae deletion strains, growth OD
[1] = locus YPL241C, strain CIN2, hits give low values
[2] = locus YHR030C, strain SLT2, hits give low values
[3] = locus YHR079C, strain IRE1, hits give low values
[4] = locus YJL095W, strain BCK1, hits give low values
[5] = locus YJR066W, strain TOR1, hits give low values
[6] = locus YLR113W, strain HOG1, hits give low values
[7] = locus YNL183C, strain NPR1, hits give low values
[8] = locus YOR231W, strain MKK1, hits give low values
[9] = locus YPL256C, strain CLN2, hits give low values

Measured: normalized growth

CCN1CCc2nc(N)oc2CC1
inactive: locus YAL013W, strain DEP1, hits give low values 1.03 | locus YAL040C, strain CLN3, hits give low values 0.981 | locus YCL061C, strain MRC1 (second series), hits give low values 1 | locus YDR363W, strain ESC2, hits give low values 1.03 | locus YER002W, strain NOP16, hits give low values 0.993 | locus YMR263W, strain SAP30, hits give low values 1 | locus YNL175C, strain NOP13, hits give low values 1.01 | locus YNL197C, strain WHI3, hits give low values 1.02 | locus YNL224C, strain SQS1, hits give low values 0.995 | locus YOR083W, strain WHI5 (second series), hits give low values 0.999 | [1] 0.998

O=C1O[C@H](C(O)CO)C(O)=C1O (stereo partly drawn)
inactive: locus YAL021C, strain ccr4, hits give low values 0.975 | locus YAL026C, strain drs2, hits give low values 0.974 | locus YAL030W, strain snc1, hits give low values 0.988 | locus YBL061C, strain skt5, hits give low values 0.984 | locus YBR009C, strain hhf1, hits give low values 0.992 | locus YBR021W, strain FUR4, hits give low values 0.976 | locus YBR023C, strain chs3, hits give low values 0.978 | locus YBR171W, strain sec66, hits give low values 0.983 | locus YBR229C, strain ROT2, hits give low values 0.991 | locus YBR231C, strain swc5, hits give low values 1.01 | locus YBR279W, strain paf1, hits give low values 0.986 | locus YCL011C, strain gbp2, hits give low values 0.989 | locus YCL016C, strain dcc1, hits give low values 0.986 | locus YCL029C, strain bik1, hits give low values 0.96 | locus YCL061C, strain MRC1, hits give low values 0.975 | locus YCL069W, strain vba3, hits give low values 0.997 | locus YCR088W, strain abp1, hits give low values 0.985 | locus YDL005C, strain med2, hits give low values 0.983 | locus YDL035C, strain GPR1, hits give low values 1.03 | locus YDL040C, strain nat1, hits give low values 0.987 | locus YDL074C, strain BRE1, hits give low values 0.997 | locus YDL101C, strain DUN1, hits give low values 0.993 | locus YDL185W, strain tfp1, hits give low values 0.973 | locus YDL192W, strain arf1, hits give low values 0.977 | locus YDR001C, strain nth1, hits give low values 0.99 | locus YDR069C, strain doa4, hits give low values 0.991 | locus YDR101C, strain arx1, hits give low values 0.954 | locus YDR137W, strain rgp1, hits give low values 0.971 | locus YDR159W, strain sac3, hits give low values 0.984 | locus YDR162C, strain NBP2, hits give low values 1.01 | locus YDR195W, strain ref2 0.991 | locus YDR297W, strain sur2, hits give low values 0.992 | locus YDR318W, strain mcm21, hits give low values 1 | locus YDR334W, strain swr1, hits give low values 0.979 | locus YDR335W, strain msn5, hits give low values 0.993 | locus YDR388W, hits give low values 0.977 | locus YDR392W, strain spt3, hits give low values 0.916 | locus YDR502C, strain sam2, hits give low values 0.996 | locus YEL003W, strain gim4, hits give low values 1 | locus YEL037C, strain rad23, hits give low values 0.988 | locus YEL061C, strain CIN8 (second series), hits give low values 0.989 | locus YEL061C, strain CIN8, hits give low values 1.02 | locus YER015W, strain faa2, hits give low values 0.971 | locus YER016W, strain bim1, hits give low values 0.997 | locus YER110C, hits give low values 0.974 | locus YER111C, strain swi4, hits give low values 0.983 | locus YER155C, strain BEM2 (second series), hits give low values 0.992 | locus YER155C, strain BEM2, hits give low values 0.976 | locus YER167W, strain BCK2, hits give low values 1 | locus YFR010W, strain ubp6, hits give low values 0.975 | locus YGL078C, strain dbp3, hits give low values 0.964 | locus YGL086W, strain mad1, hits give low values 0.957 | locus YGL167C, strain pmr1, hits give low values 0.984 | locus YGL173C, strain kem1, hits give low values 0.982 | locus YGL227W, strain vid30, hits give low values 0.992 | locus YGL240W, strain doc1, hits give low values 0.986 | locus YGL248W, strain PDE1, hits give low values 0.997 | locus YGL253W, strain hxk2, hits give low values 0.992 | locus YGR135W, strain pre9, hits give low values 1.01 | locus YGR229C, strain SMI1, hits give low values 1.01 | locus YGR252W, strain gcn5, hits give low values 1.06 | locus YHR013C, strain ard1, hits give low values 0.957 | locus YHR027C, strain rpn1, hits give low values 1.01 | [2] 0.991 and 0.989 | locus YHR079C, strain IRE1 (second series), hits give low values 0.984 | [3] 1 | locus YHR094C, strain hxt1, hits give low values 0.976 | locus YHR129C, strain ARP1, hits give low values 1 | locus YHR142W, strain chs7, hits give low values 0.979 | locus YHR200W, strain rpn10, hits give low values 0.982 | locus YIL066C, strain RNR3, hits give low values 0.987 | locus YIL073C, strain SPO22, hits give low values 0.997 | locus YIL125W, strain kgd1, hits give low values 0.967 | locus YIR030C, strain dcg1, hits give low values 0.978 | locus YJL092W, strain hpr5, hits give low values 0.988 | locus YJL095W, strain BCK1 (second series), hits give low values 0.991 | [4] 1.02 and 0.983 | locus YJL115W, strain asf1, hits give low values 0.987 | locus YJL129C, strain trk1, hits give low values 0.992 | locus YJL134W, strain LCB3, hits give low values 0.987 | locus YJL154C, strain vps35, hits give low values 1 | locus YJL164C, strain tpk1, hits give low values 0.969 | locus YJL166W, strain qcr8, hits give low values 0.97 | locus YJL168C, strain set2, hits give low values 0.979 | locus YJL187C, strain SWE1 (second series), hits give low values 0.999 | locus YJL187C, strain SWE1, hits give low values 0.986 | locus YJR043C, strain POL32, hits give low values 0.999 | [5] 0.943 | locus YKL009W, strain mrt4, hits give low values 1.01 | locus YKL068W, hits give low values 0.992 | locus YKL085W, strain MDH1 (second series), hits give low values 0.992 | locus YKL085W, strain MDH1, hits give low values 0.992 | locus YKL160W, strain elf1, hits give low values 0.971 | locus YKR001C, strain vps1, hits give low values 0.949 | locus YKR026C, strain gcn3, hits give low values 0.99 | locus YKR091W, strain srl3, hits give low values 0.986 | locus YLL001W, strain dnm1, hits give low values 0.987 | locus YLL026W, hits give low values 0.998 | locus YLL041C, strain sdh2, hits give low values 0.988 | locus YLR027C, strain aat2, hits give low values 0.99 | locus YLR039C, strain RIC1, hits give low values 1.03 | locus YLR058C, strain SHM2, hits give low values 1.01 | locus YLR102C, strain apc9, hits give low values 0.98 | [6] 0.974 | locus YLR221C, strain rsa3, hits give low values 0.975 | locus YLR258W, strain gsy2, hits give low values 0.99 | locus YLR262C, strain YPT6 (second series), hits give low values 0.952 | locus YLR262C, strain YPT6, hits give low values 1.04 | locus YLR268W, strain sec22, hits give low values 0.933 | locus YLR320W, strain mms22, hits give low values 0.975 | locus YLR330W, strain CHS5, hits give low values 0.99 | locus YLR342W, strain FKS1 (second series), hits give low values 0.989 | locus YLR342W, strain FKS1, hits give low values 0.98 | locus YLR357W, strain rsc2, hits give low values 0.952 | locus YLR370C, strain arc18, hits give low values 0.986 | locus YLR371W, strain rom2, hits give low values 0.959 | locus YLR384C, strain iki3, hits give low values 0.971 | locus YLR418C, strain cdc73, hits give low values 1.02 | locus YML016C, strain PPZ1, hits give low values 0.958 | locus YML032C, strain rad52, hits give low values 1.02 | locus YML120C, strain ndi1, hits give low values 0.978 | locus YML124C, strain tub3, hits give low values 0.972 | locus YMR058W, strain fet3, hits give low values 0.99 | locus YMR078C, strain ctf18, hits give low values 0.961 | locus YMR125W, strain sto1, hits give low values 0.979 | locus YMR129W, hits give low values 0.996 | locus YMR205C, strain PFK2, hits give low values 0.963 | locus YMR223W, strain ubp8, hits give low values 0.982 | locus YMR231W, strain pep5, hits give low values 0.986 | locus YMR307W, strain GAS1, hits give low values 1.01 | locus YNL067W, strain RPL9B, hits give low values 1 | locus YNL071W, strain lat1, hits give low values 0.986 | locus YNL128W, strain TEP1, hits give low values 0.988 | [7] 0.932 | locus YNL209W, strain ssb2, hits give low values 0.998 | locus YNL233W, strain BNI4, hits give low values 0.993 | locus YNL248C, strain rpa49, hits give low values 0.983 | locus YNL250W, strain rad50, hits give low values 0.962 | locus YNL271C, strain bni1, hits give low values 0.966 | locus YNL298W, strain CLA4, hits give low values 0.979 | locus YNL307C, strain MCK1, hits give low values 0.965 | locus YNL322C, strain KRE1 (second series), hits give low values 0.984 | locus YNL322C, strain KRE1, hits give low values 0.995 | locus YNR049C, strain mso1, hits give low values 0.986 | locus YNR052C, strain pop2, hits give low values 0.985 | locus YOL006C, strain TOP1, hits give low values 0.979 | locus YOL012C, strain htz1 1.07 | locus YOL147C, strain pex11, hits give low values 0.982 | locus YOR001W, strain rrp6, hits give low values 0.989 | locus YOR061W, strain CKA2, hits give low values 0.992 | locus YOR069W, strain VPS5, hits give low values 0.991 | locus YOR070C, strain gyp1, hits give low values 0.989 | locus YOR080W, strain dia2, hits give low values 0.981 | locus YOR083W, strain WHI5, hits give low values 0.973 | locus YOR106W, strain vam3, hits give low values 0.962 | locus YOR136W, strain idh2, hits give low values 0.96 | locus YOR144C, strain elg1, hits give low values 0.974 | locus YOR184W, strain ser1, hits give low values 0.991 | [8] 0.965 | locus YOR265W, strain rbl2, hits give low values 0.984 | locus YOR270C, strain vph1, hits give low values 0.987 | locus YOR290C, strain snf2, hits give low values 0.953 | locus YOR316C, strain cot1, hits give low values 0.976 | locus YPL051W, strain arl3, hits give low values 0.977 | locus YPL078C, strain atp4, hits give low values 0.979 | locus YPL106C, strain sse1, hits give low values 0.93 | locus YPL240C, strain hsp82, hits give low values 0.995 | [1] 0.993 | [9] 1 | locus YPR119W, strain clb2, hits give low values 0.976 | locus YPR141C, strain kar3, hits give low values 0.973 | locus YPR163C, strain tif3, hits give low values 0.975 | locus YPR167C, strain met16, hits give low values 0.998 | strain wtn01, hits give low values 0.932

CCCCCCCCCCCCCCCC(=O)OCC(O)[C@H]1OC(=O)C(O)=C1O (stereo partly drawn)
active: [2] 0.804 | [3] 0.83 | [4] 0.823 | [5] 0.777 | [6] 0.724 | [7] 0.703 | [8] 0.834 | [9] 0.763
